Compounds without any hit were thinned out: in the full panel of roughly 83,000, 20% have a hit.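 Method: cells in 96-well plates; compound added at one concentration; 48 h incubation; percent growth measured; values under 10 scored active.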 Values without a mark were called inactive. Active and inactive are the calls of the source.
Key:
Assay in all cases: NCI-60 one-dose screen, 48 h (100 = growth as untreated, 0 = no growth, -100 = all killed)
Settings in all cases: 10 µM unless noted
[1] = tested on: HCT-15 colon
[2] = tested on: HT29 colon
[3] = tested on: SNB-75 CNS
[4] = tested on: SNB-19 CNS
[5] = tested on: U251 CNS
[6] = tested on: PC-3 prostate
[7] = tested on: SK-MEL-5 melanoma
[8] = tested on: UACC-62 melanoma
[9] = tested on: LOX IMVI melanoma
[10] = tested on: SK-MEL-28 melanoma

## COc1cc(NC(=O)Nc2cccc(-c3cc(=O)c4c(OC)c(OC)c(OC)cc4o3)c2)cc(OC)c1OC
[1]
  growth: 32.7%
[2]
  growth: 46%
[3]
  growth: -0.583% (active)
[4]
  growth: 46.9%
[5]
  growth: 27.5%
[6]
  growth: 44.8%
[7]
  growth: 43%
[8]
  growth: 48.4%
[9]
  growth: 24.7%
[10]
  growth: 53.5%

## CN1CCN(Cc2ccc(NC(=O)c3cncc(C#Cc4cnc5ccc(OCC(F)F)nn45)c3)cc2C(F)(F)F)CC1
[1]
  growth: -57.4% (active)
[2]
  growth: -66% (active)
[3]
  growth: -95.1% (active)
[4]
  growth: -31.7% (active)
[5]
  growth: -72.7% (active)
[6]
  growth: -19.4% (active)
[7]
  growth: -95.7% (active)
[8]
  growth: -46.8% (active)
[9]
  growth: -91.2% (active)
[10]
  growth: -82.4% (active)

## CCOC(=O)c1cnc2c(-c3ccc(Cl)c(Cl)c3)cnn2c1
[1]
  growth: 40.8%
[2]
  growth: 56.8%
[3]
  growth: 59.9%
[4]
  growth: 82.5%
[5]
  growth: 80.4%
[6]
  growth: 73%
[7]
  growth: 79.8%
[8]
  growth: 60.8%
[9]
  growth: 79%
[10]
  growth: 80.4%

## O=S(=O)(Oc1ccc(-c2cn3ccoc3n2)cc1)c1cccc(C(F)(F)F)c1
[1]
  growth: 95.6%
[2]
  growth: 103%
[3]
  growth: 96.3%
[4]
  growth: 95.2%
[5]
  growth: 101%
[6]
  growth: 95.2%
[7]
  growth: 96.1%
[8]
  growth: 86.5%
[9]
  growth: 94.7%
[10]
  growth: 106%

## CC(Nc1c(C#N)cnc2ccc(-c3cncc(-c4n[nH]c(=O)o4)c3)cc12)c1ccccc1 (stereo not given)
[1]
  growth: 10.4%
[2]
  growth: 20.2%
[3]
  growth: 7.1% (active)
[4]
  growth: 11.1%
[5]
  growth: 17.6%
[6]
  growth: 18.9%
[7]
  growth: -84.8% (active)
[8]
  growth: -37% (active)
[9]
  growth: -8.49% (active)
[10]
  growth: 11.2%

## Cc1[nH]c(C(=O)Nc2ccc(S(=O)(=O)N3CCCCC3)cc2OCCOCCOCCOCCOCCOCCOCCOCCOCCOc2cc(S(=O)(=O)N3CCCCC3)ccc2NC(=O)c2[nH]c(C)c3c2CCCCC3=O)c2c1C(=O)CCCC2
[1]
  growth: 30.9%
[2]
  growth: 4.45% (active)
[3]
  growth: -2.1% (active)
[4]
  growth: 33.3%
[5]
  growth: 24.3%
[6]
  growth: 28.8%
[7]
  growth: 14.8%
[8]
  growth: -32.5% (active)
[9]
  growth: -75.1% (active)
[10]
  growth: 35.1%

## Cn1cc(-c2nnc(N)nc2-c2c[nH]c3ccc(F)cc23)c2cc(Br)ccc21
[1]
  growth: 16.9%
[2]
  growth: 3.17% (active)
[3]
  growth: 0.251% (active)
[4]
  growth: 25.6%
[5]
  growth: 17.5%
[6]
  growth: 22.6%
[7]
  growth: 4.51% (active)
[8]
  growth: 30.3%
[9]
  growth: 29%
[10]
  growth: 60.4%

## CC(=O)/C(N=Nc1ccc2oc(=O)ccc2c1)=C(\C)O
[1]
  growth: 16.5%
[2]
  growth: 24.4%
[3]
  growth: 67.8%
[4]
  growth: 29%
[5]
  growth: 23.3%
[6]
  growth: 20.7%
[7]
  growth: 9.01% (active)
[8]
  growth: 33.8%
[9]
  growth: 19%
[10]
  growth: 47.3%

## COc1ccccc1/C=C/C(=O)c1nnn(-c2ccc(F)cc2)c1C
[1]
  growth: 22.9%
[2]
  growth: 4.8% (active)
[3]
  growth: 40.6%
[4]
  growth: 63.2%
[5]
  growth: 36.3%
[6]
  growth: 68.9%
[7]
  growth: 79.3%
[8]
  growth: 59.4%
[9]
  growth: 2.13% (active)
[10]
  growth: 75.2%

## CC1=C(C)C(=O)C(Nc2ccc3c(c2)OCCO3)=C(Br)C1=O
[1]
  growth: 98.1%
[2]
  growth: 108%
[3]
  growth: 83.7%
[4]
  growth: 98.5%
[5]
  growth: 103%
[6]
  growth: 86%
[7]
  growth: 89.1%
[8]
  growth: 92.1%
[9]
  growth: 20.3%
[10]
  growth: 107%

## Cc1csc(/N=C(N)/N=C(\N)c2cccs2)n1
[1]
  growth: 100%
[2]
  growth: 116%
[3]
  growth: 94.3%
[4]
  growth: 103%
[5]
  growth: 97%
[6]
  growth: 92.3%
[7]
  growth: 99.5%
[8]
  growth: 94.7%
[9]
  growth: 104%
[10]
  growth: 117%

## CC(=O)C1=C(C)NC(NNc2ccccc2)=NC1c1ccc([N+](=O)[O-])cc1 (stereo not given)
[1]
  growth: 67.9%
[2]
  growth: 96.5%
[3]
  growth: 102%
[4]
  growth: 87.8%
[5]
  growth: 93.1%
[6]
  growth: 79.3%
[7]
  growth: 98.7%
[8]
  growth: 52.8%
[9]
  growth: 77.1%
[10]
  growth: 102%

## CCOC(=O)c1cccc(NC2=C(Cl)C(=O)C(C)=C(C)C2=O)c1
[1]
  growth: 99.3%
[2]
  growth: 110%
[3]
  growth: 104%
[4]
  growth: 96.5%
[5]
  growth: 90.9%
[6]
  growth: 85.6%
[7]
  growth: 100%
[8]
  growth: 94.7%
[9]
  growth: 91.9%
[10]
  growth: 110%

## CN(C)c1ccc(-c2cc(-c3c[nH]c4ccccc34)nc(N)c2C#N)cc1
[1]
  growth: 11.9%
[2]
  growth: 11.3%
[3]
  growth: 21.1%
[4]
  growth: 40.7%
[5]
  growth: 26.5%
[6]
  growth: 37%
[7]
  growth: 29.8%
[8]
  growth: 42%
[9]
  growth: 11.3%
[10]
  growth: 59.8%

## CN1CCN(c2ccc(Nc3nc(NCCCNS(=O)(=O)c4cccc(F)c4)c4sccc4n3)cc2)CC1
[1]
  growth: 17.3%
[2]
  growth: -68.7% (active)
[3]
  growth: 82.1%
[4]
  growth: 48.7%
[5]
  growth: 6.85% (active)
[6]
  growth: 63.1%
[7]
  growth: -77.6% (active)
[8]
  growth: 0.267% (active)
[9]
  growth: -58.1% (active)
[10]
  growth: -77.4% (active)

## C=C(C)[C@@H]1CC[C@]2(C(=O)O)CC[C@]3(C)[C@H](CC[C@@H]4[C@@]5(C)C/C(=C/c6ccccn6)C(=O)C(C)(C)[C@@H]5CC[C@]43C)[C@@H]12
[1]
  growth: 18.9%
[2]
  growth: 40.8%
[3]
  growth: 61.1%
[4]
  growth: 50.3%
[5]
  growth: 27.9%
[6]
  growth: 28.4%
[7]
  growth: 31.8%
[8]
  growth: 40.1%
[9]
  growth: 34.6%
[10]
  growth: 64%

## CC(Nc1c(C#N)cnc2ccc(-c3cncc(O)c3)cc12)c1ccccc1 (stereo not given)
[1]
  growth: 4.88% (active)
[2]
  growth: 46.8%
[3]
  growth: 10.5%
[4]
  growth: -6.67% (active)
[5]
  growth: 6.74% (active)
[6]
  growth: 9.41% (active)
[7]
  growth: -89.4% (active)
[8]
  growth: -51.2% (active)
[9]
  growth: 1.56% (active)
[10]
  growth: 3.08% (active)

## Fc1ccc(-c2cn3c(-c4c[nH]c5ccc(Br)cc45)csc3n2)cc1
[1]
  growth: 77.8%
[2]
  growth: 97.9%
[3]
  growth: -7.44% (active)
[4]
  growth: 52.6%
[5]
  growth: 47.8%
[6]
  growth: 73.6%
[7]
  growth: 95.2%
[8]
  growth: 65.7%
[9]
  growth: 13.1%
[10]
  growth: 87.8%

## C#C[C@]1(O)CC[C@H]2[C@@H]3CC=C4c5sc(NCc6ccccc6)nc5CC[C@]4(C)[C@H]3CC[C@@]21C
[1]
  growth: 8.8% (active)
[2]
  growth: -7.33% (active)
[3]
  growth: 23.5%
[4]
  growth: 66.2%
[5]
  growth: 23.4%
[6]
  growth: 15.3%
[7]
  growth: 58.2%
[8]
  growth: 9.41% (active)
[9]
  growth: -5.72% (active)
[10]
  growth: 12.7%

## C=CCSC1=NC2C(N(CC)C(=O)N2CC)N1/N=C/C=C/c1ccccc1OC (stereo not given)
[1]
  growth: 50.8%
[2]
  growth: 70.3%
[3]
  growth: 70.7%
[4]
  growth: 79.9%
[5]
  growth: 74.2%
[6]
  growth: 62.4%
[7]
  growth: 65.5%
[8]
  growth: 54.6%
[9]
  growth: 68.9%
[10]
  growth: 84.3%

## Cc1ccc(NC2=C(Cl)C(=O)c3nc(C)ccc3C2=O)c(C)c1
[1]
  growth: -57.7% (active)
[2]
  growth: 80.5%
[3]
  growth: 87.9%
[4]
  growth: 30.5%
[5]
  growth: 22.6%
[6]
  growth: 22.6%
[7]
  growth: -50.2% (active)
[8]
  growth: 18.5%
[9]
  growth: -29.2% (active)
[10]
  growth: 30.9%

## O=C1Nc2ccccc2/C1=C/c1ccc(OCC(=O)c2ccccc2)cc1
[1]
  growth: 96.8%
[2]
  growth: 117%
[3]
  growth: 73.8%
[4]
  growth: 94.6%
[5]
  growth: 100%
[6]
  growth: 82.9%
[7]
  growth: 97.7%
[8]
  growth: 87.1%
[9]
  growth: 94.5%
[10]
  growth: 100%

## C#CCOc1ccccc1C(OC(=O)c1ccccc1)C(=O)NC(C)(C)C(C)(C)C (stereo not given)
[1]
  growth: 78.3%
[2]
  growth: 74.6%
[3]
  growth: 71.4%
[4]
  growth: 95.1%
[5]
  growth: 87.1%
[6]
  growth: 60.7%
[7]
  growth: 80.8%
[8]
  growth: 66.9%
[9]
  growth: 91.6%
[10]
  growth: 101%

## COc1cc2cc(Oc3ccc(NC(=O)c4cc(C(F)(F)F)cc(C(F)(F)F)c4)cc3)c(C)nc2cc1OCCN1CCOCC1
[1]
  growth: 47.1%
[2]
  growth: 63.8%
[3]
  growth: 47.7%
[4]
  growth: 87.6%
[5]
  growth: 55%
[6]
  growth: 41.7%
[7]
  growth: 14.6%
[8]
  growth: 59.3%
[9]
  growth: 69.6%
[10]
  growth: 70.8%

## COc1ccc(C(=NNS(=O)(=O)c2ccc(C)cc2)c2ccccc2)cc1OC
[1]
  growth: 96.6%
[2]
  growth: 103%
[3]
  growth: 90.4%
[4]
  growth: 94.6%
[5]
  growth: 96.1%
[6]
  growth: 93%
[7]
  growth: 97.6%
[8]
  growth: 70.3%
[9]
  growth: 106%
[10]
  growth: 108%

— PubChem BioAssay (NCI)
